Assay results from PubChem BioAssay (NCI).
Compounds without any hit were thinned out: in the full panel of roughly 83,000, 20% have a hit.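 Cell lines were cultured in 96-well plates, exposed to a single compound concentration, and assessed for percent growth 48 hours later.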 Unmarked numbers belong to inactive results. Activity calls are given as the source filed them. Rule for the calls: active = growth percent below 10; inactive = the rest.

Assays:
Assay in all cases: NCI-60 one-dose screen, 48 h (100 = growth as untreated, 0 = no growth, -100 = all killed)
HCT-15 colon = conditions: 10 µM unless noted
HT29 colon = conditions: 10 µM unless noted
SNB-75 CNS = conditions: 10 µM unless noted
SNB-19 CNS = conditions: 10 µM unless noted
U251 CNS = conditions: 10 µM unless noted
PC-3 prostate = conditions: 10 µM unless noted
SK-MEL-5 melanoma = conditions: 10 µM unless noted
UACC-62 melanoma = conditions: 10 µM unless noted
LOX IMVI melanoma = conditions: 10 µM unless noted
SK-MEL-28 melanoma = conditions: 10 µM unless noted
SK-MEL-2 melanoma = conditions: 10 µM
EKVX NSCLC = conditions: 10 µM unless noted
SN12C renal = conditions: 10 µM unless noted
UO-31 renal = conditions: 10 µM unless noted
TK-10 renal = conditions: 10 µM unless noted
ACHN renal = conditions: 10 µM unless noted
CAKI-1 renal = conditions: 10 µM unless noted
CCRF-CEM leukemia = conditions: 10 µM unless noted
MOLT-4 leukemia = conditions: 10 µM unless noted
A498 renal = conditions: 10 µM unless noted

SMILES	growth (HCT-15 colon)	growth (HT29 colon)	growth (SNB-75 CNS)	growth (SNB-19 CNS)	growth (U251 CNS)	growth (PC-3 prostate)	growth (SK-MEL-5 melanoma)	growth (UACC-62 melanoma)	growth (LOX IMVI melanoma)	growth (SK-MEL-28 melanoma)	growth (SK-MEL-2 melanoma)	growth (EKVX NSCLC)	growth (SN12C renal)	growth (UO-31 renal)	growth (TK-10 renal)	growth (ACHN renal)	growth (CAKI-1 renal)	growth (CCRF-CEM leukemia)	growth (MOLT-4 leukemia)	growth (A498 renal)
O=C1CC(c2cccc(F)c2)c2c(n[nH]c2-c2ccc(Cl)cc2)N1 (stereo unspecified)	92.5%	81.1%	97.3%	99.3%	86.1%	80.5%	87.1%	86.2%	96.9%	107%	110%	85.1%	92.8%	79.3%	94.1%	90%	77.7%	101%	88%	–
CCOC(=O)C1=C(C)N=C2Sc3cccc(OC)c3N2[C@H]1c1ccccn1	104%	97.3%	93.7%	96.8%	96.4%	88.3%	101%	87.1%	96.7%	119%	99.3%	85.8%	93.4%	75.3%	117%	101%	89.2%	102%	96.9%	–
Fc1ccc(NCc2cn(-c3ccccc3)nc2-c2ccc(OCc3ccccc3)cc2)cc1Cl	92.2%	71.3%	77.7%	95.1%	97.1%	79.9%	101%	90.7%	96.7%	98.9%	91.9%	85.7%	91.6%	75%	93.7%	91%	82.9%	92%	85.8%	119%
CCCCCCCC(=O)SCC/C=C/[C@@H]1CC(=O)NCc2nc(co2)C2=N[C@@](C)(CS2)C(=O)N[C@@H](C(C)C)C(=O)O1	0.603% (active)	2.22% (active)	26.1%	9.15% (active)	-61.2% (active)	9.75% (active)	-93.5% (active)	-68% (active)	-97.2% (active)	-37.2% (active)	-3.78% (active)	16.2%	12.6%	-13.5% (active)	-18.6% (active)	-27.5% (active)	-50.8% (active)	19.3%	3.84% (active)	–
CC(C)(C)CC(C)(C)Nc1c(-c2c(O)c3ccccc3oc2=O)nc2c(Cl)cc(C(F)(F)F)cn12	107%	105%	85.7%	101%	101%	79.6%	97.8%	93.4%	98.1%	113%	102%	97.3%	91.6%	70.7%	96.4%	97.3%	87.6%	89.1%	82.6%	62%
COc1cc(C(=O)NNC(=O)c2ccc(NC(=O)CCl)cc2)cc(OC)c1OC	86.4%	60.5%	87.4%	88.9%	11.1%	66.1%	77.9%	66.9%	28.9%	86.9%	80.7%	92.4%	65.9%	80.1%	107%	89.8%	98.2%	33%	57.2%	85.9%
CC(=O)Oc1ccccc1C(=O)N=C1[Se]CCN1C(=O)c1ccccc1OC(C)=O	-36.1% (active)	0.805% (active)	-65.2% (active)	-48.8% (active)	-63.6% (active)	-49.7% (active)	-57.6% (active)	-57.8% (active)	-49% (active)	-27.9% (active)	-18.4% (active)	-39% (active)	-30% (active)	-91% (active)	-72.3% (active)	-91.5% (active)	-97.7% (active)	18.6%	6.05% (active)	–
O=C(NO)c1ccc(Cn2c(=O)n(-c3ccccc3F)c(=O)c3ccccc32)cc1	20.6%	9.88% (active)	-3.9% (active)	6.93% (active)	-85.3% (active)	-33.6% (active)	-19.2% (active)	-46.2% (active)	-86.4% (active)	-21.5% (active)	-3.95% (active)	6.72% (active)	11.5%	27.2%	6.07% (active)	22%	25%	2.07% (active)	-8.31% (active)	-34.7% (active)
CC(C)n1c(NCCc2ccc(O)c(O)c2)nc2c1c(=O)n(C)c(=O)n2C	98.8%	98.1%	80.2%	101%	97.5%	89.3%	92.8%	94.4%	95.2%	102%	107%	101%	98.4%	87.3%	84.6%	99.3%	88.1%	99.6%	105%	–
CCCCCCCC(=O)SCC/C=C/[C@@H]1CC(=O)NCc2cc(ccn2)C2=N[C@@](C)(CS2)C(=O)N[C@@H](C(C)C)C(=O)O1	1.6% (active)	1.74% (active)	31.8%	10.2%	-55.7% (active)	16.4%	-95.3% (active)	-56.8% (active)	-95.1% (active)	-24.7% (active)	-2.2% (active)	19.9%	21.9%	-10.5% (active)	-15.6% (active)	-17.2% (active)	-54.4% (active)	39%	12.8%	–
COc1ccc(C2CC(=O)c3c(O)c(OC)c(OC)c(OC)c3O2)c(O)c1 (stereo unspecified)	10.3%	65.3%	38.1%	35.6%	24.3%	29%	20%	37%	44.2%	61.2%	52%	48.4%	47.4%	54.2%	73.1%	44.3%	41.1%	25.5%	22.6%	–
COc1cnc2c(c1)C(=O)c1c-2n(CCCn2ccnc2)c(=O)c2cc(Cl)ccc12	28.9%	-31.5% (active)	19%	20.2%	-31% (active)	24.8%	-49.9% (active)	-43.1% (active)	-52.5% (active)	52.2%	50%	40.2%	10%	-0.232% (active)	45.9%	-3.65% (active)	11.9%	-11.9% (active)	-23.6% (active)	-41.2% (active)
COc1cnc2c(c1)C(=O)c1c-2n(CCCN2CCOCC2)c(=O)c2cc(Cl)ccc12	43.9%	8.04% (active)	45.9%	28.6%	8.25% (active)	32%	-9.63% (active)	4.37% (active)	-36.6% (active)	66.4%	92.1%	54.2%	21.6%	13.8%	83.1%	6.75% (active)	18.3%	1.33% (active)	-17.8% (active)	-2.15% (active)
O=C1/C(=C\c2cccc(OCCCCCOc3ccc(Cl)cc3)c2)N=C2SCCCN12	57.7%	67.4%	71.3%	75%	74.1%	28.8%	-6.82% (active)	56.6%	67.1%	58.7%	41.2%	37.2%	77.6%	39.4%	56.7%	49.3%	52.7%	55.9%	36.7%	39.6%
CCc1nc2cc(/C=C/C(=O)NO)ccc2c(=O)n1CCc1ccc(F)cc1	24.7%	8.3% (active)	30.6%	23.6%	-20.8% (active)	13.2%	-37.8% (active)	-28.8% (active)	-73.2% (active)	22.8%	49.1%	38.5%	0.812% (active)	-15.5% (active)	-12.3% (active)	-26.5% (active)	0.0916% (active)	–	-3.04% (active)	-26.2% (active)
COc1ccc(CCCc2c3[n+](cc4c(OC)c(OC)ccc24)CCc2cc4c(cc2-3)OCO4)cc1	102%	47.2%	88.3%	60.4%	40.8%	58.2%	39%	49.7%	57.8%	63.1%	60.1%	78.3%	69%	93.2%	66.4%	96.2%	98.3%	64.7%	76.8%	–
